# Whole data set: some 33,000 sequences, median “E-score (-0.5 to 0.5)” near -0.056, cut for the highest 2% near 0.38. The entries come from a sample that favours the highest values as a whole.
# Biological target: Stb4 (UniProt P50104)
# Test: PBM E-score (8-mer binding enrichment) (E-score (-0.5 to 0.5)); higher = stronger / more preferred TF binding
# Conditions: protein concentration: 200 nM; construct: GST-DNA-binding domain
# Method: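 Universal 'all 10-mer' protein binding microarrays (Agilent AMADID 015681) probed with GST-tagged S. cerevisiae TFs (full-length or DBD) made by in vitro transcription/translation (PURExpress), about 100-200 nM. Bound TF was detected with fluorescent anti-GST. Each ungapped 8-mer (which stands for itself and its reverse complement) is scored by the PBM enrichment score (E-score), a modified Wilcoxon-Mann-Whitney statistic from -0.5 to +0.5, computed with the Universal PBM Analysis Suite. Scale: above 0.35 generally sequence-specific binding.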
# Chain of UniProt P50104 (P50104 whole entry): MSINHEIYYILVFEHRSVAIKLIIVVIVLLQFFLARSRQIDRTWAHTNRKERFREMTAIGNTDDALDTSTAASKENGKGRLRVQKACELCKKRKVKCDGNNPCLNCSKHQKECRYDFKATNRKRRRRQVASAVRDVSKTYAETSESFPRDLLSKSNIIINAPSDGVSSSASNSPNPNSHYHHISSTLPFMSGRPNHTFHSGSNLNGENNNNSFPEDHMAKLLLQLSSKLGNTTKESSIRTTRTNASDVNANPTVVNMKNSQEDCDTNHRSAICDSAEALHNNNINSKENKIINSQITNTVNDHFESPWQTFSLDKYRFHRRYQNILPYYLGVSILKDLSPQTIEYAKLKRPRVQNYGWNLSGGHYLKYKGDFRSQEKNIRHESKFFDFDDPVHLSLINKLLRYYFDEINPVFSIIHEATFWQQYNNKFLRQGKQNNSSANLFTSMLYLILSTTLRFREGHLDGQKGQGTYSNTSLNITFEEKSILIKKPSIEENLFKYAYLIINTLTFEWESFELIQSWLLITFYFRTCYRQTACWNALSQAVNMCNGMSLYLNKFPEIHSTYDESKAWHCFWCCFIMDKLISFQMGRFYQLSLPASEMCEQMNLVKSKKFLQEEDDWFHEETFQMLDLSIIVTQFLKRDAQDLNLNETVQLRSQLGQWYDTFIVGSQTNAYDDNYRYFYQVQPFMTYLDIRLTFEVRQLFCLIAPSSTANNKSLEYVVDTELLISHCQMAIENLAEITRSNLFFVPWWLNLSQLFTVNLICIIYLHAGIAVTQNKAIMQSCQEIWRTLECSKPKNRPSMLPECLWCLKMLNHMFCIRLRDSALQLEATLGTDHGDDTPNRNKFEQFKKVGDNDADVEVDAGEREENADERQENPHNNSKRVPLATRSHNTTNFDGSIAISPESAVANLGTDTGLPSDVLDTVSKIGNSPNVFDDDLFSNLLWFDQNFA
row,Sequence,PBM E-score
1,GTTGCCCA,-0.0723
2,CCCAGTGC,-0.0453
3,ATTCCGGC,0.354
4,CCCGTCGC,-0.00272
5,AATCCTTA,-0.0563
6,AACGGACA,0.0833
7,ATCGGAAT,0.434
8,CAATAGGG,-0.163
9,CGGATAGA,0.454
10,AAATCCCG,0.339
11,GTACATCA,-0.00531
12,CGAACGAG,0.0473
13,ATACCCCG,0.205
14,AATCTTGC,-0.0133
15,CGGTGCTA,0.103
16,ATCCGCAG,0.285
17,CTAGCCAC,-0.287
18,TGGCCGAA,0.251
19,CGCTCGCA,0.104
20,TCGAAGAA,-0.122
21,GAACGGTC,0.148
22,TTGGCAAA,-0.183
23,ATACCCGG,0.391
24,GCTTGAGA,-0.312
25,GCCGAAGC,0.385

row,Sequence,PBM E-score
1,GTCGCTCA,-0.129
2,ATTCGGCG,0.333
3,CGCGGCGC,0.106
4,GCGAGCGC,-0.103
5,CGTTCCGA,0.451
6,CCGGAAGG,0.392
7,CTCGGGGA,0.349
8,ACGAACTA,-0.194
9,AGCCAAGA,-0.22
10,TCGGCACA,0.441
11,AATTTGCC,0.0997
12,CTTTCCCA,-0.053
13,TGCCGGAA,0.419
14,AGGTGGGG,-0.0596
15,CAGGAAAA,-0.0586
16,CCTCGGGC,0.288
17,AAATTGCG,0.114
18,ACCCGGAA,0.433
19,GATCGGAC,0.392
20,CTCTACTC,-0.106
21,GCTCAGAC,-0.19
22,CGATACTC,0.065
23,CGCCACAA,-0.0226
24,ACCAGCCA,-0.0271
25,CTTCGGAA,0.485

row,Sequence,PBM E-score
1,CACATCCA,-0.0807
2,ATACCCGA,0.476
3,ACTTCGCC,-0.0357
4,CAGGCTCG,0.08
5,ATCTCCGC,0.151
6,AATCCGAA,0.42
7,AGCGCTCG,-0.0312
8,GGATCCTA,0.122
9,ACGGCCAG,-0.124
10,CGGATGGC,0.347
11,GTGTCGCA,-0.0287
12,CCACAGAA,-0.0915
13,AATCGAAT,0.00368
14,ACCGAGCG,0.38
15,CGGGTAGC,0.37
16,AAGAATAT,0.0558
17,GATTCCGC,0.222
18,CGAGCAGC,0.15
19,AGCCGATC,0.313
20,GATCCCGC,0.225
21,AGCGAAAT,0.0212
22,GTCGGGAA,0.377
23,TGAGAGCA,-0.178
24,ATAACCGC,0.0841
25,CATCGGAG,0.204

row,Sequence,PBM E-score
1,AGATACAC,-0.107
2,CACGGGTA,0.333
3,GCCAAAGC,-0.121
4,AGGAACGC,-0.097
5,ACATCAAA,-0.0159
6,ACGATTCT,-0.05
7,ACATCCGG,0.447
8,CGGATATA,0.452
9,GATTGACC,0.0279
10,CATAGTGG,-0.102
11,GAACCGAA,0.397
12,ACCCGACA,0.402
13,ATCGGAGA,0.272
14,CCTGGGTC,-0.126
15,CCACGGGA,0.223
16,GTTCCTTA,0.0117
17,ACGAGCTA,-0.221
18,ATTCGGAC,0.373
19,ACTTTCGC,-0.239
20,ACACGAGT,-0.0741
21,CCAACTTC,-0.0561
22,CCGAACCC,0.37
23,ATCCGGTG,0.397
24,CCCGAGAG,0.385
25,GGAGCGGA,0.26

row,Sequence,PBM E-score
1,GAAGAGGC,-0.016
2,AAGCTGAT,0.104
3,ACTAGGGG,-0.0854
4,ATGCGAAT,0.0493
5,CCATCACA,-0.197
6,CGCCGAAA,0.34
7,GGCCGGAA,0.371
8,TGATCGAA,-0.125
9,ATGGCGTC,-0.158
10,CTACAGTC,-0.214
11,ACTCCTCT,-0.061
12,GCCCGAGC,0.316
13,GTACTGTA,-0.171
14,CCCGAGAC,0.412
15,AAAAAGGT,-0.106
16,ACCTGGTG,-0.0216
17,CATCGGGA,0.331
18,ACGATACG,-0.314
19,ACTCTCGC,-0.0541
20,AGGGAATA,0.0561
21,CCGAAAGA,0.388
22,CCATTGGA,-0.213
23,GGCCCGGA,0.402
24,ACTCCGTA,0.0548
25,GCTATAGC,-0.096

row,Sequence,PBM E-score
1,AACTCGCA,-0.278
2,AGACGAAG,-0.0901
3,CATACGGG,0.152
4,CCATCGCA,-0.229
5,GATCCGAC,0.434
6,GGATCATA,0.228
7,CCGACCCC,0.214
8,GATCGGTA,0.407
9,GATTCGAC,-0.233
10,GTAGCCTA,-0.382
11,CAGAAGTC,-0.174
12,CTGACTGA,-0.239
13,ATCCGAAC,0.475
14,CGTTGGAG,-0.232
15,AATGCCGA,0.415
16,CGGAACAC,0.367
17,ATCGGGAC,0.284
18,TAGTCGCA,-0.0285
19,CCAGGCTA,-0.289
20,CCCTCGTA,-0.114
21,TAGTTTGA,-0.121
22,GCGGAAAA,0.332
23,CCTATTGC,-0.0913
24,CGTCCGAA,0.336
25,ACTTGCGC,-0.0787

row,Sequence,PBM E-score
1,CCTGTATC,0.011
2,GTTCCCCA,-0.244
3,CGTTGAGC,-0.0224
4,CCCATTAC,-0.104
5,GTACCCTA,-0.206
6,ATGAAAAT,0.0835
7,CATTCTTC,-0.0802
8,CTCCTCGA,-0.284
9,TCCCGGGA,0.409
10,GAACCGGC,0.262
11,CCGAGCAC,0.413
12,CGCGAGGC,0.0155
13,CTTCGGGA,0.439
14,CAGACGAA,0.0157
15,CCCACTCG,0.0329
16,GCTCCGAA,0.4
17,CGAGCACC,0.204
18,GACGTTGC,-0.00479
19,CTTCCGAC,0.457
20,CGCTTCCA,-0.0326
21,ATTAGCCG,0.4
22,CACTCTTC,-0.0762

# Reference: the supplement of paper PMC3334620
